Measured values taken from PubChem BioAssay.
Activity calls are given as the source filed them. Unless noted, no rule for the calls is given here.

Experiments:
[1] = test system: Wnt5a (protein binding on small-molecule microarray); assay: small molecules binding Wnt5a protein – biophysical, small-molecule microarray, 635/667 nm fluorescence, primary screen (AID 1142); settings: 635 nm fluorescence, higher = more signal;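 also: fluorescence read at 667 nm with signal to noise per printed feature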
[2] = ATP-based viability of Huh7 replicon cells – cell-based, CellTiter-Glo luminescence, basal, 48 h, cytotoxicity control for HCV replication inhibitor project, primary screen (AID 1143); settings: higher = more signal, called active from +8 up or from −8 down;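 also: Huh7 hepatoma cells carrying a hepatitis C replication reporter with no stimulus; test concentration not given here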
[3] = Pseudomonas biofilm growth suppression – PAO1 strain, BacTiter-Glo luminescence, LB-PBS, primary screen (AID 1144); settings: P. aeruginosa PAO1 biofilm, 12 h, higher = more signal
[4] = basal CRE-LacZ reporter activity in PC12 – cell-based, unstimulated, primary screen (AID 1145); settings: no forskolin, luminescence, 4.5 h, higher = more signal, called active from +8 up or from −8 down
[5] = forskolin-driven CRE-LacZ activity in PC12 – cell-based, CRE-LacZ reporter, forskolin-stimulated, primary screen (AID 1146); settings: luminescence, 4.5 h, higher = more signal, called active from +8 up or from −8 down;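 also: PC12 cells with 6xCRE LacZ reporter stimulated by forskolin 10 µM; beta-galactosidase reporter signal reflecting CREB driven transcription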
[6] = biological target: Streptavidin (Streptomyces avidinii) (UniProt P22629); assay: compounds binding control protein streptavidin – biophysical, small-molecule microarray, 635/667 nm fluorescence, artefact control for SMM compound annotation, primary screen (AID 1147); settings: higher = more signal;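 also: signal reflects streptavidin binding to arrayed compounds as a control protein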
Streptavidin (Streptomyces avidinii), sequence (P22629 whole entry, looked up): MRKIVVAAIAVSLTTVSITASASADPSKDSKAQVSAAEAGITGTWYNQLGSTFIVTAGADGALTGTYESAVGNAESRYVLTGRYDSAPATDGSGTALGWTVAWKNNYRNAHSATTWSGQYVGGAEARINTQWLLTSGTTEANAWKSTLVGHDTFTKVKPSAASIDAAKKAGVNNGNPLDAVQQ

[7] = probe aInhba binding on compound microarray – biochemical, small-molecule microarray, 635/667 nm fluorescence, primary screen (AID 1148); settings: higher = more signal;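 also: score merges 667nm spot fluorescence with signal-to-noise for antibody binding to printed compounds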
Torsin-1A (Homo sapiens) [8] = biological target: Torsin-1A (Homo sapiens) (UniProt O14656); assay: TOR1A wild-type binding on microarray – cell lysate, small-molecule microarray, lysate, 635/667 nm, primary screen (AID 1149); settings: COS7 hTOR1A-WT lysate, 635 nm fluorescence, higher = more signal
Torsin-1A (Homo sapiens), sequence (O14656 whole entry, looked up): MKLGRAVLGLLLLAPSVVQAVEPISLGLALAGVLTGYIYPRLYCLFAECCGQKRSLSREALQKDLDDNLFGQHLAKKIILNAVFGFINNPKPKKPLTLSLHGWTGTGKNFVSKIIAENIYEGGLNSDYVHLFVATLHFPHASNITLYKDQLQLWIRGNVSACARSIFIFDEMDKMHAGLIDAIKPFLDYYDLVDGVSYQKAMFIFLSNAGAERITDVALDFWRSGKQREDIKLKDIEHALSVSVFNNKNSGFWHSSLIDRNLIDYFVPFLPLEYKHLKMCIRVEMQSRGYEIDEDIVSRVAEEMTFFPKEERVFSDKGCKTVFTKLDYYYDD

Torsin-1A (Homo sapiens) [9] = biological target: Torsin-1A (Homo sapiens) (UniProt O14656); assay: torsin A mutant lysate binding on microarrays – cell lysate, small-molecule microarray, COS7 lysate, 635/667 nm fluorescence, primary screen (AID 1150); settings: COS7 hTOR1A mutant lysate, 635 nm fluorescence, higher = more signal;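 also: score pools 667 nm emission and signal to noise measuring lysate protein binding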
[10] = test system: Sonic hedgehog protein (Shh); assay: Sonic hedgehog microarray binding compounds – biochemical, small-molecule microarray, 635/667 nm fluorescence, primary screen (AID 1151); settings: 635 nm fluorescence, higher = more signal;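 also: Shh protein binding to compounds spotted on small-molecule microarray slides; score combines spot fluorescence intensity with signal-to-noise across triplicate slides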
[11] = optical density shifts of acrAB sulA E. coli – strain DRC41, OD650, 48 h, E. coli filamentation inducer project, primary screen (AID 1152); settings: higher = more signal, called active from +8 up or from −8 down;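 also: E. coli MC1000 strain DRC41 lacking acrAB efflux pump and sulA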
[12] = probe aLefty1 binding on compound microarray – biochemical, small-molecule microarray, 635/667 nm fluorescence, primary screen (AID 1153); settings: higher = more signal;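 also: score merges spot fluorescence with signal-to-noise ratio from the scanned slide images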
[13] = plasmodial surface anion channel blockers, osmotic lysis – cell-based, P. falciparum Indochina, OD700, 1 h, primary screen (AID 1154); settings: P. falciparum Indochina infected RBC osmotic lysis, higher = more signal, called active from +8 up or from −8 down
[14] = plasmodial surface anion channel blockers, osmotic lysis – cell-based, P. falciparum Indochina, OD700, 2 h, primary screen (AID 1155);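 also: lysis reports solute entry through the parasite surface anion channel PSAC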; settings: P. falciparum Indochina infected erythrocytes, higher = more signal, called active from +8 up or from −8 down
[15] = changes in parasitized red cell lysis, either direction – P. falciparum Indochina, OD700, 3 h, PSAC antagonist project, primary screen (AID 1156); settings: P. falciparum-infected erythrocytes, osmotic lysis, higher = more signal, called active from +8 up or from −8 down
[16] = plasmodial surface anion channel blockers, osmotic lysis – cell-based, P. falciparum Indochina, OD700, 18 h, primary screen (AID 1157); settings: P. falciparum Indochina infected erythrocytes, osmotic lysis OD700, 18 h; higher = more signal, called active from +8 up or from −8 down
[17] = S6 kinase pathway phospho-S6 level changes – cell-based, A549, cytoblot, luminescence, serum-stimulated, primary screen (AID 1158); settings: 5 h, higher = more signal;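 also: serum-stimulated A549 lung adenocarcinoma cells; signal is phosphorylated S6 detected by cytoblot immunostaining with HRP secondary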
[18] = biological target: NADPH oxidase 2 (Homo sapiens) (UniProt P04839); assay: compounds shifting NOX2 Amplex Red fluorescence – cell-based, HEK293-NOX2, PMA-stimulated, NOX inhibitor project, primary screen (AID 1159); settings: 45 min, higher = more signal, called active from +8 up or from −8 down; also: test concentration not given here
NADPH oxidase 2 (Homo sapiens), sequence (P04839 whole entry, looked up): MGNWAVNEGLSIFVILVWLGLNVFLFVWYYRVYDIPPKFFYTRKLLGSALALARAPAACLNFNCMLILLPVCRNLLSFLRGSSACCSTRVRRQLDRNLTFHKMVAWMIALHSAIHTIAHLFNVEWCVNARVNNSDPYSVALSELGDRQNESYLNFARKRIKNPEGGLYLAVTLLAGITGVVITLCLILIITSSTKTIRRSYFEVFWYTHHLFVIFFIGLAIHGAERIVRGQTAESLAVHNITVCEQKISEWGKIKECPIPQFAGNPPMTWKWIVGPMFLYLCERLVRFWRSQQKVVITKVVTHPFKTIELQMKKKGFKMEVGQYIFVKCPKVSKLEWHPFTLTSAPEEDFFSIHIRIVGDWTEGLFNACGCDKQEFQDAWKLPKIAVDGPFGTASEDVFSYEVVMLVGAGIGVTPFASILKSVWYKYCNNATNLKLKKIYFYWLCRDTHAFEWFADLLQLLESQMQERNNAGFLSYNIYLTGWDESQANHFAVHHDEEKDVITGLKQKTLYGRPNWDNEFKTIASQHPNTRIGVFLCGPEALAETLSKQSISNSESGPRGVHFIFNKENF

[19] = biological target: NADPH oxidase 4 (Homo sapiens) (UniProt Q9NPH5); assay: compounds shifting NOX4 Amplex Red fluorescence – cell-based, HEK293-NOX4, tetracycline-induced, NOX inhibitor project, primary screen (AID 1160); settings: HEK293-NOX4, Amplex Red H2O2 fluorescence, 45 min; higher = more signal, called active from +8 up or from −8 down
NADPH oxidase 4 (Homo sapiens), sequence (Q9NPH5 whole entry, looked up): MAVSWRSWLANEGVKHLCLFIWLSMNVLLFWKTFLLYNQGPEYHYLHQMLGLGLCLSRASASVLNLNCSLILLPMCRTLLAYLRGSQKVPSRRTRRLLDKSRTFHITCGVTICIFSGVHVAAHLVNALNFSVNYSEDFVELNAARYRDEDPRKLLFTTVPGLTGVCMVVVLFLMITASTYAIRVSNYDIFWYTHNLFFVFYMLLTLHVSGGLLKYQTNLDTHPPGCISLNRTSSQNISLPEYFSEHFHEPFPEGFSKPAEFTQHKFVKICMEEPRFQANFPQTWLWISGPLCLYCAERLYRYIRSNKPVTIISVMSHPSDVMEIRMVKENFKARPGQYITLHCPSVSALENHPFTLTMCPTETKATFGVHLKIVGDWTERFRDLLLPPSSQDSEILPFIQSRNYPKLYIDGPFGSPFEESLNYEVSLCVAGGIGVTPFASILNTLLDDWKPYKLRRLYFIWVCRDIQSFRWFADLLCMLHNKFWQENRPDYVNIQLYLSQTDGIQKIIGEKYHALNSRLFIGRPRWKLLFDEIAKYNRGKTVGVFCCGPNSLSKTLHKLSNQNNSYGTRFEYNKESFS

[20] = biological target: NADPH oxidase 5 (Homo sapiens) (UniProt Q96PH1); assay: compounds shifting NOX5 Amplex Red fluorescence – cell-based, HEK293-NOX5, NOX inhibitor project, primary screen (AID 1161); settings: HEK293-NOX5, ionomycin, 45 min, higher = more signal
NADPH oxidase 5 (Homo sapiens), sequence (Q96PH1 whole entry, looked up): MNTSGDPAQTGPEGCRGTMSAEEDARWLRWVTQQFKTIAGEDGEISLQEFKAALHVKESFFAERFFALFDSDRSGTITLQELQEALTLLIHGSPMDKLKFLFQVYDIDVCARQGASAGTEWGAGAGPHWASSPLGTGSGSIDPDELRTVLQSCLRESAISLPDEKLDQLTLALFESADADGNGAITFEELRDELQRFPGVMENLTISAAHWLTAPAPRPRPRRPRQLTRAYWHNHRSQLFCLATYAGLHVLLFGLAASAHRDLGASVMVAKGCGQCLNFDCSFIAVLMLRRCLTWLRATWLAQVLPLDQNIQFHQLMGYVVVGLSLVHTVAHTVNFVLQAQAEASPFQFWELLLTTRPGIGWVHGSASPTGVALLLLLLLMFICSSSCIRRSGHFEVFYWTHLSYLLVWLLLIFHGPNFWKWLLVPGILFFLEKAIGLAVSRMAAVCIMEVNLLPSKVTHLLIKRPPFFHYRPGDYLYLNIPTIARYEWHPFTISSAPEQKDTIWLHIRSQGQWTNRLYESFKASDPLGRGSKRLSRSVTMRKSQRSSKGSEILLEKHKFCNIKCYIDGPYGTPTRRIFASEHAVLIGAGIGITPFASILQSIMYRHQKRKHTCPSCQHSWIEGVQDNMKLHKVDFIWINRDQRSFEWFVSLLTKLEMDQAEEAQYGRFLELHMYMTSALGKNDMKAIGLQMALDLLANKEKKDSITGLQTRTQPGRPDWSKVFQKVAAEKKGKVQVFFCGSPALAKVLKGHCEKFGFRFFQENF

| SMILES | composite z-score [1] | z-score [2] | z-score [3] | z-score [4] | z-score [5] | composite z-score [6] | composite z-score [7] | composite z-score (Torsin-1A (Homo sapiens) [8]) | composite z-score (Torsin-1A (Homo sapiens) [9]) | composite z-score [10] | z-score [11] | composite z-score [12] | z-score [13] | z-score [14] | z-score [15] | z-score [16] | z-score [17] | z-score [18] | z-score [19] | z-score [20] |
| --- | --- | --- | --- | --- | --- | --- | --- | --- | --- | --- | --- | --- | --- | --- | --- | --- | --- | --- | --- | --- |
| CC(C)C[C@@H]1NC(=O)[C@H]2C[C@@H](C(=O)NCCCCCCN)[C@@H](c3ccc(O)cc3)N2C1=O | 0.0135 | -0.875 (inactive) | 0.469 (inactive) | 0.553 (inactive) | 1.08 (inactive) | 0.569 | 0.243 | 1.07 | 0.339 | 0.553 | -0.63 (inactive) | 0.51 | 1.9 (inactive) | 0.0643 (inactive) | -0.265 (inactive) | 0.3 (inactive) | -0.648 | 1.21 (inactive) | 1.05 (inactive) | 0.315 |
| CC(=O)NCCCC[C@@H]1NC(=O)[C@@H]2C[C@H](C(=O)NCCCCN(C)C)[C@H](c3cccc(OCCO)c3)N2C1=O | -0.0339 | 0.344 (inactive) | -0.269 (inactive) | 0.0043 (inactive) | -0.874 (inactive) | -0.451 | -0.154 | -1.28 | 0.0889 | 1.04 | 0.522 (inactive) | -0.243 | 0.628 (inactive) | 0.0655 (inactive) | -0.0825 (inactive) | 0.105 (inactive) | -0.326 | -0.0869 (inactive) | -0.115 (inactive) | -0.205 |
| O=C1NC(=O)C2C1C=CC(C(O)Cc1ccccc1)N2Nc1ccc(Cl)cc1Cl (stereo not given) | -0.209 | -0.0389 (inactive) | -0.171 (inactive) | 0.44 (inactive) | 0.115 (inactive) | 0.889 | 0.0345 | -0.0973 | 1.12 | -0.546 | -0.78 (inactive) | 0.599 | 4.35 (inactive) | 0.953 (inactive) | 0.273 (inactive) | 1.15 (inactive) | -0.834 | -1.28 (inactive) | -5.02 (inactive) | -1.9 |
| CC(C)(C)OC(=O)CC[C@@]1(C(=O)NCCN2CCOCC2)N=C(c2ccc(OCCCO)cc2)O[C@@H]1c1ccccc1N=[N+]=[N-] | 0.492 | -1.34 (inactive) | 1.45 (inactive) | 1.55 (inactive) | -0.564 (inactive) | 0.554 | 0.0614 | 1.67 | 1.43 | -0.431 | 0.0974 (inactive) | 0.266 | 31.4 (active) | 28 (active) | 3.73 (inactive) | 5.67 (inactive) | -0.249 | -2.91 (inactive) | 0.765 (inactive) | -1.73 |
| NC(=O)[C@@H]1[C@H]2C(=O)O[C@H](c3ccccc3)[C@H](c3ccccc3)N2[C@H](c2ccc(O)cc2)[C@@]12C(=O)Nc1ccc(C#CC3(O)CCCCCC3)cc12 | -0.277 | -0.0907 (inactive) | -0.269 (inactive) | 0.568 (inactive) | -0.301 (inactive) | -1.08 | -0.148 | 0.398 | 1.1 | -0.323 | -0.723 (inactive) | -0.0544 | 2.28 (inactive) | 0.912 (inactive) | 0.904 (inactive) | 0.812 (inactive) | -0.231 | 0.834 (inactive) | -0.258 (inactive) | -0.125 |
